Screens deposited in PubChem by National Center for Advancing Translational Sciences (NCATS).
Sampled rows, rich in hits. Any-hit rate of the full collection: about 2.4%.
POLH inh: inhibitors of human DNA polymerase eta; Q9Y253; recombinant Pol eta, fluorescent DNA replication assay; Potency, µM (top dose mostly 114 µM), most hits filed as inhibitors; actives 1.2% (n = 390,000)
Target sequence (Q9Y253 whole entry, looked up): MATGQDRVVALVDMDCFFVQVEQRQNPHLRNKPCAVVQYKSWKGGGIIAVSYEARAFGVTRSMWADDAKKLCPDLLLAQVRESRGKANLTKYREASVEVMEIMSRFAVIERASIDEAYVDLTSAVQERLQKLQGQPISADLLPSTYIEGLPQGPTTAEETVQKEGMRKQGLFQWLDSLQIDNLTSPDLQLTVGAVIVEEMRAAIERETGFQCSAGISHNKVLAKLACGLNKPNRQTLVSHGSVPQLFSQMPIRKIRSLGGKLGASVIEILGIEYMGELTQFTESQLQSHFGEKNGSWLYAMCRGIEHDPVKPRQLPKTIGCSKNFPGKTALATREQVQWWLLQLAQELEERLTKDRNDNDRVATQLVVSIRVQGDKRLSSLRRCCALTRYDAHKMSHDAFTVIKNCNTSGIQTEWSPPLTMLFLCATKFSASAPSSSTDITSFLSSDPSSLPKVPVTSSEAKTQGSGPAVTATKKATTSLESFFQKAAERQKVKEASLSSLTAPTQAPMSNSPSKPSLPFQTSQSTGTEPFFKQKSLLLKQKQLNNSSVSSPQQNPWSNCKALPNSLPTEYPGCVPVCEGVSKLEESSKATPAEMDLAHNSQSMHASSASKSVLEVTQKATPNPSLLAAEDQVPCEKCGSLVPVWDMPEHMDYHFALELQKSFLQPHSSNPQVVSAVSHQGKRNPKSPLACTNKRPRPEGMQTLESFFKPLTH
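Pol eta (10 nM) was preincubated with compounds for 15 min at room temperature, after which fluorescent replication substrate (50 nM final) was added to start the reaction. Fluorescence was read kinetically at 0 and 10 min.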
TDP1 inh: inhibitors of human tyrosyl-DNA phosphodiesterase TDP1; Q9NUW8; recombinant TDP1, AlphaScreen DNA substrate cleavage; Potency, µM (series often up to 130 µM), most hits filed as inhibitors; actives 0.28% (n = 350,000); note: nearly all actives have a fitted effect of over 40% in size
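Tdp1 1 nM final; 15 min RT w/ cpd; substrate 15 nM, 5 min; beads 10 ug/ml, 10 min; AlphaScreen read. Neg ctrl: no enzyme.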
FEN1 inhibitor: inhibitors of human flap endonuclease 1. P39748. actives 0.35% (n = 390,000). AID 588795. Potency, µM (highest dose often 114 µM), most hits filed as inhibitors. Recombinant FEN1 flap cleavage, fluorescence, 15 min; note: nearly all actives have a fitted effect of over 65% in size
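Reaction started by adding substrate (50 nM final) to 10 nM enzyme after 15 min room-temperature compound preincubation. Reads at 0 and 15 min, with data normalized and fitted to a four-parameter Hill equation.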
Pol iota inh: blocks human DNA polymerase iota activity; Q9UNA4; Pol iota fluorescent replication assay, 10 min; Potency, µM (series often up to 115 µM), most hits filed as inhibitors; actives 1% (n = 390,000)
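Fluorescent replication assay read twice, at 0 min and 10 min after adding 50 nM (final) substrate. Enzyme (10 nM) and compounds were first incubated 15 min at room temperature; enzyme-free buffer wells were negative controls.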
POLK inh: blocks human DNA polymerase kappa activity | Q9UBT6 | purified Pol kappa, fluorescent DNA synthesis assay, 10 min | Potency, µM (highest dose often 107 µM), usual class: inhibitors | actives 0.53% (n = 400,000) | AID 588579
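Fluorescent qHTS in 1536-well format: enzyme (10 nM) and compound sat 15 min at room temperature before 50 nM substrate (final) was added. Signal taken at 0 and 10 min; no-enzyme buffer wells were negative controls.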
Pol beta inh: blocks human DNA polymerase beta activity; P06746; Pol beta primer extension/strand displacement, fluorescence kinetic; actives 1.3% (n = 340,000); AID 485314; Potency, µM (series often up to 114 µM), actives largely listed as inhibitors
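Pol beta (10 nM) was preincubated with compound for 15 min at room temperature. The reaction was then started with 50 nM substrate and read immediately and after a further 10 min at room temperature.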
Hits are given with their value; i = inactive; ? = inconclusive; nt = not tested or not shown; ! = a repeat was not active; [ ] = dose if it differs, or a comment. Calls come from the whole dose curve; as a rule, active = well fitted curve in the direction sought with a large enough effect; inconclusive = small, poorly fitted or top-dose-only effect, or another doubt; inactive = no such curve, though single readings can be large; an effect the other way counts as inactive or inconclusive.

SMILES | POLH inh | TDP1 inh | FEN1 inhibitor | Pol iota inh | POLK inh | Pol beta inh
C[c-]1[c-](C)[c-](C)[c-](C)[c-]1C.[Fe].c1cc2nccc(N3CCCC3)[c-]2c1 (configuration not stated) | 20µM! | 7.94µM! | ? | 10µM! | ? | 4.47µM!
O=C(N/N=C/c1ccc([N+](=O)[O-])o1)C1CC1 | 40µM | nt | i | 22µM | i | 18µM
CC(=O)Oc1ccc(C(=O)Nc2cccc(C(=O)NC(C)(C)C)c2)cc1 | i | i | i | i | i | i
Cc1[nH]c2ccccc2c1C(=O)C(C)Sc1nc2ccccc2c(=O)n1Cc1cccnc1 (configuration not stated) | nt | nt | i | i | i | nt
O=C(OC1CCOC1=O)c1ccc(Cl)c(S(=O)(=O)N2CCOCC2)c1 (configuration not stated) | 40µM | 28µM | i | 71µM | ? | nt
COc1ccc2c(c1)c(=O)oc1cc3oc(C)c(C)c3cc12 | nt | nt | nt | nt | nt | 25µM
O=C(CSC1=NCCS1)Nc1nc2c(s1)CCCC2 | i | i | i | i | i | 56.2µM
O=c1c(-c2cc(O)c(O)c(O)c2)coc2cc(O)c(O)c(O)c12 | nt | 0.28µM | nt | nt | 0.4µM | nt
CNc1cc2c(cc1S(=O)(=O)Nc1ccc(C)c(C)c1)CCC(=O)N2 | nt | i | nt | nt | nt | nt
COCCCNC(=S)Nc1cccc2ncccc12 | i | i | i | 5.6µM | i | i
Oc1ccc(NCc2cccc(OCc3ccc(F)cc3)c2)cc1 | i | i | ? | 22µM | i | i
CCOc1ccc(NS(=O)(=O)c2ccc3[nH]cc(C(=O)NC4CCCC4)c(=O)c3c2)cc1 | i | i | i | ? | i | ?
NC[C@@H](O)c1ccc(O)c(O)c1 | nt | ? | nt | nt | 11.9µM | nt
COc1cc(OC)cc(C(=O)N2CCN(C(=O)COc3ccc4ccccc4c3)CC2)c1 | i | i | i | 70.8µM | i | i
COc1cc(SC)ccc1C(=O)N1CCC(Cc2ccccc2)CC1 | nt | i | ? | nt | i | nt
COc1cc(/C=N/n2nnnc2N)ccc1OCc1c(C)no[n+]1[O-] | i | i | i | i | i | i
O=C1OC(c2ccco2)=N/C1=C\c1ccc(-c2cccc(C(F)(F)F)c2)o1 | 79.4µM | i | i | i | i | i
O=C(O)c1cc(N/N=C/c2ccc3c(c2)OCCO3)ccc1Cl | 25.1µM | i | i | ? | ? | ?
NC(=S)NS(=O)(=O)c1ccc(N)cc1 | nt | nt | nt | nt | i[19.4 µM] | nt
Cc1cc(C(=O)Nc2sc3c(c2C#N)CCC3)no1 | 79µM | i | i | ? | i | ?
CC(=O)Nc1ccc(OC2=NS(=O)(=O)c3ccccc32)cc1 | nt | i | nt | nt | nt | nt
CNc1c(Cl)cc(C=O)cc1Cl | nt | nt | i | i | i | nt
CCn1c2ccccc2c2cc(/C=N/NC(=O)c3ccc(O)cc3)ccc21 | ? | i | i | ? | ? | ?
COc1cc(/C=N/NC(=O)c2ccc(-n3cccc3)cc2)ccc1O | 22µM | i | i | 89µM | ? | 13µM
COc1cccc2c1C(=O)C=C(C)C2=O | ? | i | i | i | i | i
SMILES | POLH inh | TDP1 inh | FEN1 inhibitor | Pol iota inh | POLK inh | Pol beta inh
COC(=O)c1scc(-c2ccc(C)cc2)c1S(=O)(=O)Nc1cc(OC)c(OC)c(OC)c1 | i | i | i | i | i | i
Cn1nnnc1SCC(=O)N1N=C(c2ccc(Cl)cc2)CC1c1ccco1 (configuration not stated) | i | i | i | i | i | nt
CCCCCCCCCCCC1=C(O)C(=O)C=C(O)C1=O | i | i | ? | ? | ? | nt
COc1c(C)c2c(c(O)c1CC=C(C)CCC(=O)OCCN1CCOCC1)C(=O)OC2 | nt | i | nt | nt | i | nt
Cc1nc(Sc2nnnn2C2CC2)c2c(-c3ccccc3)csc2n1 | nt | nt | i | i | i | nt
CCN(C(=O)COC(=O)/C(C#N)=C/c1ccc(N(C)C)cc1)C1CCS(=O)(=O)C1 (configuration not stated) | i | i | i | 56µM | ? | nt
Oc1cccc(CN2CCOCC2)c1O | i | nt | ? | 20µM | 28µM | nt
Cc1ccn2c(=O)nc(SCC(=O)Nc3cccc4ccccc34)nc2c1 | 79µM | i | i | ? | i | nt
O=C(Nc1ccccc1Cl)c1ccc2nccnc2c1 | ? | i | i | ? | ? | i
CC(C)(O)C(O)COc1c2ccoc2cc2oc(=O)ccc12 (configuration not stated) | ? | i | i | ? | ? | 22.4µM
CCOc1ccc(OCCN2C(=O)c3ccccc3C2=O)cc1 | i | i | i | ? | i | i
O=C([C@@H]1CC=C[C@@H]2CCN(C3CC3)C(=O)[C@@H]21)N1CCOCC1 | nt | nt | i | i | i | nt
N#Cc1nc(Nc2ccc(F)cc2)nc(NC2CCCC2)n1 | nt | i | nt | nt | nt | nt
Oc1c(Br)cc(Br)cc1CNc1cccc2cccnc12 | i | i | ? | ? | ? | 45µM
Cc1nc2ccccc2c(=O)n1/N=C/c1c(O)ccc2oc3c(c12)CCCC3 | i | i | i | 89µM | i | i
O=C(c1ccc2c(c1)OCCO2)N(Cc1cccnc1)c1nc2c(Cl)cccc2s1 | i | i | i | i | i | i
CN(CCC#N)c1ccc(/C=C/c2ccnc3ccccc23)cc1 | nt | nt | i | i | i | nt
Cc1c(CCC(=O)N2CCC(C(=O)O)CC2)c(=O)oc2cc3oc4c(c3cc12)CCCC4 | i | nt | i | i | i | 35µM
CCCNC(=O)Nc1nc2ccccc2s1 | i | nt | i | i | i | i
N#Cc1cccc(NC(=O)N2CC[C@@]3(CCCN(C(=O)c4csnn4)C3)C2)c1 | nt | nt | nt | nt | i | nt
Oc1ccc(NCc2cccs2)cc1 | i | i | i | 32µM | i | i
O=C(CSc1nc2c([nH]c3ccccc32)c(=O)n1-c1ccccc1)c1ccc(Cl)cc1 | i | i | i | i | i | i
CC(C)(C)c1ccc(C(=O)Nc2ccccc2C(=O)OCc2cc(=O)n3ccsc3n2)cc1 | i | i | i | i | i | i
O=C(Cn1c(=O)n(-c2ccc(F)cc2)c(=O)c2sc3ccccc3c21)N1CCCC1 | i | i | i | i | i | i
COc1ccc(OC)c(/C=C/c2ccc3ccccc3[n+]2C)c1 | nt | nt | 45µM | i | i | nt
CCc1nnc(NS(=O)(=O)c2ccc(N/C=C/C(=O)c3ccc(OC)cc3)cc2)s1 | i | i | i | i | i | i
COc1ccc(NC(=S)NC(=O)/C=C/c2ccco2)c(OC)c1 | i | nt | i | i | i | i
COc1ccc(C(=O)c2ccc(CC#N)s2)cc1 | ? | 89µM | i | i | i | ?
